Bioassay records from PubChem.
Polio RdRp inh: poliovirus RNA polymerase inhibition. poliovirus polymerase elongation, fluorescence polarization; stronger effect = lower value. % elongation, % (compound at 16.7 µg/mL). 150,000 tested, 0.66% active. AID 588519; in the data active = % elongation below about 90%
MenB inh: inhibitors of Mycobacterium tuberculosis MenB enzyme | P9WNP5 | MenB enzyme assay, absorbance read-out | inhibition, % (concentration not given with the values) | 100,000 tested, 0.43% active | AID 540299; in the data active = inhibition above about 21%, passing the limit was not always enough
Mtb MbtI inh: MbtI salicylate synthase inhibition; P9WFX0; purified MbtI enzyme, fluorescence intensity read-out; inhibition, % (no concentration beside the values); 100,000 tested, 0.89% active; AID 493033; in the data active = inhibition mostly above about 56%, no sharp cut-off; inactive = mostly below about 77%
Target sequence (P9WFX0 whole entry, looked up): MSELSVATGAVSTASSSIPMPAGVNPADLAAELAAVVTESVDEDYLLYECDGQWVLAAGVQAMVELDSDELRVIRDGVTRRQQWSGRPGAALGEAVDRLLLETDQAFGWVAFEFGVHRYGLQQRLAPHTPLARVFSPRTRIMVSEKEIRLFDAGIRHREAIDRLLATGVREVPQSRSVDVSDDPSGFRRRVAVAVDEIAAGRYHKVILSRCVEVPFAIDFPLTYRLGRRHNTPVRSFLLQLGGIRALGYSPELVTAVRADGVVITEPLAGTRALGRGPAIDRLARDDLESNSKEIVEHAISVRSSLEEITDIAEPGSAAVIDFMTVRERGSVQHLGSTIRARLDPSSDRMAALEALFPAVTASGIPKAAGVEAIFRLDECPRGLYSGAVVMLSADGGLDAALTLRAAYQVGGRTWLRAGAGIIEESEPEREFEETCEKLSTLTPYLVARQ
Active calls of the source: *; i = inactive; nt = no result given; ! = a repeat was not active. An excerpt weighted towards active compounds, which were near 1.4% of everything screened.

SMILES	Polio RdRp inh	MenB inh	Mtb MbtI inh
Nc1c(C(=O)c2ccc3c(c2)OCCO3)oc2ccccc12	107	-103	-44
O=C(CC(C(=O)O)N(Cc1ccccc1)Cc1ccccc1)c1ccc(Cl)cc1 (stereo not drawn)	96	86*	nt
O=C(O)c1ccc(S(=O)(=O)C(F)F)cc1	98	-17	2
O=C(Cn1ccc(=O)[nH]c1=O)OCc1ccccc1C(F)(F)F	111	-15	9
O=C(COC(=O)Cc1cn2ccsc2n1)Nc1ccc(Br)cc1	107	-17	-2
Cn1nc(C2CC2)cc1C(=O)O	102	30*	2
CN1CCN(C(=O)c2ccc(C(=O)N3CCN(C)CC3)cc2)CC1	103	-70	-4
CCOc1cc(C(=O)O)cc(Cl)c1O	102	-19	-10
COCC(C)n1c(C)cc(C(=O)COC(=O)c2ccc3c(c2)S(=O)(=O)N=C2CCCCCN23)c1C (stereo not drawn)	102	-147	-10
Cc1ccc(NC2=NC(C(=O)Nc3ccc(F)c(Cl)c3)CC(=O)N2)cc1 (stereo not drawn)	104	-11	-5
COc1cc(NC(=O)C(F)(F)F)c(OC)cc1Br	102	33*	-7
CCOc1ccc(-c2cnc(N)s2)cc1	62*	-1	nt
Cc1cc(NC(=O)CSC2=Nc3ccccc3CS2)no1	102	-3	0
CCNS(=O)(=O)c1ccc(S(=O)(=O)N(Cc2ccccn2)C2CCCCC2)cc1	105	-24	-13
Cc1[nH]c(=O)[nH]c(=O)c1Oc1ccccc1	102	1	-7
CN(C)C(=O)Cn1c2[n+](c3ccccc31)CC(O)CS2 (stereo not drawn)	101	4	-5
COC(=O)C(C#N)c1nc2ccccc2nc1Cl (stereo not drawn)	83*	-24	0
Cc1ccc(S(=O)(=O)N=C2C=CC(=NS(=O)(=O)c3ccc(C)cc3)C=C2)cc1	102	-10	72*
COc1cccc(N=Cc2cn(-c3ccccc3)nc2-c2cccs2)c1	104	-19	-2
CC1=NN(c2nc3ccccc3[nH]2)C(=O)C1Cc1ccccc1 (stereo not drawn)	107	-74	76*
O=S(=O)(Cc1ccccc1)c1ccccc1	108	-11	-16
CCn1c(=S)[nH]c2cc(C(=O)O)ccc2c1=O	101	-20	-7
O=C(O)CCC(=O)c1ccc(Br)cc1	90*	nt	-11
O=C1c2ccccc2C(=O)c2c1oc1c3c(ccc21)OCN(CCC1=CCCCC1)C3	98	-22	5
COc1ccc(OC)c(NC(=S)NCCN2CCOCC2)c1	102	-4	26
SMILES	Polio RdRp inh	MenB inh	Mtb MbtI inh
CC1CCCCN1C(=O)Cn1nnc2c(cnn2-c2ccccc2)c1=O (stereo not drawn)	103	-31	-2
Fc1ccc(C2=Nn3c(Cc4ccccc4)nnc3SC2)cc1	104	nt	-12
NS(=O)(=O)c1cccc(S(N)(=O)=O)c1	102	16	-23
N#Cc1cc(C#N)c(SCC(N)=O)nc1N	104	-54	36
Cc1cc(C)c(C(=O)O)c(=S)[nH]1	102	-22	89*
Cc1ccc2oc(=O)c(C(=O)O)cc2c1	102	-8	11
CCCCN(CC)c1cn[nH]c(=O)c1Cl	100	-7	7
CC(C)Cn1cc(NC(=O)N2CCN(c3ccccc3)CC2)c2ccccc2c1=O	98	0	-20
CN1C(=O)Cc2cc(S(=O)(=O)CCC(=O)Nc3ccccc3)ccc21	-22*	nt	nt
CC1=CC(=C(C#N)C#N)C=C(c2ccccc2)N1Cc1ccco1	100	-29	16
Cn1c(=O)[nH]c(=O)c2c1nc1n2CCCN1c1ccccc1	101	36*	-12
Cc1nc2ccccc2c(=O)[nH]1	96	14	-1
O=C(O)CCN1C(=O)Cc2ccccc2C1=O	22*	-25	6
O=C(O)CCC(=O)c1ccccc1	75*	-4	-6
Cc1cc(=O)[nH]c(SCC(=O)c2ccc3c(c2)NC(=O)CO3)n1	103	16	29
O=C(CNCCC1=CCCCC1)Nc1ccc2[nH]c(=O)[nH]c2c1	100	-1	-26
Cc1nc(=S)[nH]c(C)c1CCC(=O)N1CCN(S(=O)(=O)c2ccc(F)cc2)CC1	104	-63	19
CC(Sc1nnc(-c2cccs2)n1C1CC1)c1nnc(-c2cccs2)o1 (stereo not drawn)	106	-6	-9
O=C(CNS(=O)(=O)c1ccccc1)Nc1ccc2c(c1)OCO2	103	56*	4
Cc1ccc(CNCC(O)COCC2CCCO2)n1C (stereo not drawn)	98	11	-27
Cc1cc(Cl)cc(C)c1OCC1COS(=O)O1 (stereo not drawn)	82*	-6	-4
CN(Cc1ccccc1)C(=O)COC(=O)C1CC2C=CC1C2 (stereo not drawn)	103	nt	-8
CCN(CC)CCC(=O)c1ccc(F)cc1	104	12	nt
CCOC(=O)c1ccc(NC(=O)c2c(NC(C)=O)sc3c2CCC(C)C3)cc1 (stereo not drawn)	104	nt	nt
Oc1ccc(C(=S)N2CCCCC2)cc1	96	-54	58*
SMILES	Polio RdRp inh	MenB inh	Mtb MbtI inh
CCn1cc(Br)c(C(=O)Nc2ccccc2C(C)(C)C)n1	98	10	-1
CCc1nnc(SCc2nc(-c3ccccc3F)oc2C)c2cc3oc(C)cc3n12	103	-2	1
Cc1ccc(C)c(S(=O)(=O)Nc2cc(Cl)c3oc(=O)sc3c2)c1	90	-56	62*
Cc1ccc(C)c(N2CCN(CCCNC(=O)C3CCCN(c4ncnc5c4nc4n5CCCCC4)C3)CC2)c1 (stereo not drawn)	104	-20	-2
N=C(N)SCP(=O)(c1ccccc1)c1ccccc1	99	49*	21
COC(CNC(=O)c1cnn2c(C)c(Cc3ccccc3C)c(C)nc12)OC	102	3	84
CC(C)(C)c1ccc(O)c(N)c1	98	-23	99*
NS(=O)(=O)c1cccc(S(=O)(=O)c2ccc(Cl)c(Cl)c2)c1	99	1	67*
CC(C)n1c(=S)[nH]c2c1c(=O)[nH]c(=O)n2C	101	0	102*!
Cc1nc(-c2ccc3[nH]c(=O)oc3c2)cs1	74*	-13	97*
CCN1CCN(C(=O)C2C3CCC(C3=C(C)C)C2C(=O)O)CC1 (stereo not drawn)	100	-10	-25
O=C(Nc1cccc(C(=O)NCc2ccc3c(c2)OCO3)c1)C1=CSCCO1	100	-7	-15
C[C@H](NC(=O)c1ccc(Br)cc1)C(=O)O	102	-12	6
CC(=O)N(C)c1ccc(N=Nc2c(-c3ccccc3)[nH][nH]c2=O)cc1	99	-441	29
CCn1c(C)cc2cc(N)ccc21	100	25	20
CC(NC(=O)CSc1nc2c(c(=O)n1C)C1=C(CCCC1)C2)c1ccccc1 (stereo not drawn)	105	-6	nt
CCOC(=O)c1c(NC(=O)COc2ccc(Cl)cc2C)sc2c1CCCCC2	104	nt	nt
C/C(c1cccs1)=[N+](/[O-])C(C)/C(=N/O)c1ccco1 (stereo not drawn)	99	5	15
CCOc1nc(NCc2ccco2)nc(N2CC3CC(C2)c2cccc(=O)n2C3)n1 (stereo not drawn)	101	39*	21
CCOC(=O)c1cnc2ccc(OCC)cc2c1NCCCN1CCOCC1	89*	2	nt
CSc1ccccc1NC(=O)CN1CCCC1	102	-6	2
CCCc1cc(=O)[nH]c(SCC(=O)c2ccccc2OC)n1	98	-43	44
Cc1scc(-c2ccccc2)[n+]1CCO	104	-3	54*
O=C(Nc1cccc(F)c1)[C@H](CSCc1ccccc1)N1Cc2ccccc2C1=O	84*	nt	nt
CCOC(=O)NC(=S)Nc1ccc(OC)cc1	100	-7	-5
